This is one part of a sample in which hits are shown more often than they occur.
Dicer inh – inhibitors of Dicer pre-microRNA processing, primary screen, biochemical, cat-ELCCA, chemiluminescence | z-score at 25 µM | cat-ELCCA pre-miR-21 Dicer processing; hits give high values | Endoribonuclease Dicer (Homo sapiens), Q9UPY3 | AID 1347074, 2019 | actives 6% (n = 47,000); in the data active = z-score above about 3, passing the limit was not always enough;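 also: plate controls were vehicle for no effect and no enzyme for full effect; higher signal means more uncleaved substrate so more Dicer inhibition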
Target sequence (Q9UPY3 whole entry, looked up): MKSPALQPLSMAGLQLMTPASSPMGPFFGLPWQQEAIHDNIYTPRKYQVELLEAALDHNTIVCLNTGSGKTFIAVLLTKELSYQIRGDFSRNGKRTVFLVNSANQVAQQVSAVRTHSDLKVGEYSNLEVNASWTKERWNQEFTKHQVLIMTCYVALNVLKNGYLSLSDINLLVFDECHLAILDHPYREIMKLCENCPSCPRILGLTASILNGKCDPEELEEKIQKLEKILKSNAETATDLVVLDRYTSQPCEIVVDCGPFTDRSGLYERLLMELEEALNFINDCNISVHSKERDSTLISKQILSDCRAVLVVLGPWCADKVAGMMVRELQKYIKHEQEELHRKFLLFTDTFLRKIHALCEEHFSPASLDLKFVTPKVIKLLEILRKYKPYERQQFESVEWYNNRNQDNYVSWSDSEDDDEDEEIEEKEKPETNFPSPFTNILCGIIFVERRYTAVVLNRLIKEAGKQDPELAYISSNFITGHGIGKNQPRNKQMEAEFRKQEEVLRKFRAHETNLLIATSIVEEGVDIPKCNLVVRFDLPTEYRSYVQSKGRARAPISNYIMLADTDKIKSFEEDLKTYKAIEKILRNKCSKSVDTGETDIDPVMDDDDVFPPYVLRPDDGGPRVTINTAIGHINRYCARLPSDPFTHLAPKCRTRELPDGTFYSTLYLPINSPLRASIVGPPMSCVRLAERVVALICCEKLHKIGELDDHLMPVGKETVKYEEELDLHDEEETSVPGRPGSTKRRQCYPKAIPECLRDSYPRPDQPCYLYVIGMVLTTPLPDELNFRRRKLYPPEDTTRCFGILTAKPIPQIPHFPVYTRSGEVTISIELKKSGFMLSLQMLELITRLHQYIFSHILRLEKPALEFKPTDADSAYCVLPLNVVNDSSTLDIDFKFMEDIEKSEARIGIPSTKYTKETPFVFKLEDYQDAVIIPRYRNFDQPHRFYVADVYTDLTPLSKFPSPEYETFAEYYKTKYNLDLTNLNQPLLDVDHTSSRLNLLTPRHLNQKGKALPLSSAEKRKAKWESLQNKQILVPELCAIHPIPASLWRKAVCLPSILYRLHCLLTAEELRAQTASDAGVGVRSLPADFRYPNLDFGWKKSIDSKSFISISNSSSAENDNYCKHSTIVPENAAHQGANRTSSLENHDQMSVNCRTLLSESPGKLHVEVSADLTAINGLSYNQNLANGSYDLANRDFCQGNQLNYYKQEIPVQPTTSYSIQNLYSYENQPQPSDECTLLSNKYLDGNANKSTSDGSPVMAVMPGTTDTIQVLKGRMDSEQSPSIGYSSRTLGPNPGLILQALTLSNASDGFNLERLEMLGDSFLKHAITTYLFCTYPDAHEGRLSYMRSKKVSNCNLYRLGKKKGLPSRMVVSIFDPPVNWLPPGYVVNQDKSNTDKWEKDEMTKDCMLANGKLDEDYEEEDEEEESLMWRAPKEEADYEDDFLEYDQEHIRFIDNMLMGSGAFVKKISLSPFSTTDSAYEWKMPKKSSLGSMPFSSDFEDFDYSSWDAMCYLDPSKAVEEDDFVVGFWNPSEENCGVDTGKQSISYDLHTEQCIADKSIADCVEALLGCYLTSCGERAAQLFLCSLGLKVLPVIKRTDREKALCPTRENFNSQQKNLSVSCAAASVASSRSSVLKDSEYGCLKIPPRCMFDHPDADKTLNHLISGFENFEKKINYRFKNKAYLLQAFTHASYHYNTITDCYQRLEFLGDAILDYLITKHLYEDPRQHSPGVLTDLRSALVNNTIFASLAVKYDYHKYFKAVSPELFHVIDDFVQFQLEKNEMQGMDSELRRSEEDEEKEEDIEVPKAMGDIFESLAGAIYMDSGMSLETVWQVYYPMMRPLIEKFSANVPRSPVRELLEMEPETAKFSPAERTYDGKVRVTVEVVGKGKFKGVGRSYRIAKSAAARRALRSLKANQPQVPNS
Numbers without * were called inactive.

SMILES	Dicer inh
Cn1c(=O)c2c(-c3ccc(F)cc3)cc(-c3cccc(F)c3)nc2n(C)c1=O	2.2
COC(=O)c1cc(OC)c(OC)c(OC)c1NS(=O)(=O)c1ccc(Cl)cc1	-0.21
COc1ccc(NC2CC(=O)N(c3ccccc3Cl)C2=O)cc1 (centres undefined)	0.97
O=C(Nc1nc2n(n1)C(c1ccc(F)cc1)C=C(c1ccccc1)N2)c1cccs1 (centres undefined)	1.9
COC(=O)c1n[nH]n(-c2ccc(F)c(Cl)c2)c1=O	1
Oc1ccccc1-c1nc2ccccc2[nH]1	3.2*
CC(C)(C)C(=O)N1CCN(c2ccc([N+](=O)[O-])cc2-n2cccc2)CC1	-0.39
CCCn1c(CCC(=O)O)ccc1-c1cccs1	3*
Cc1ccc(S(=O)(=O)Nc2ccc3ccccc3n2)cc1	-0.27
CCn1c(C)[n+](CC(O)COc2ccc(F)cc2)c2ccccc21 (centres undefined)	0.85
Cc1ccc(Oc2coc3cc(O)ccc3c2=O)cc1	0.2
CCSCCOC(=O)C1=C(C)NC2=C(C(=O)CCC2)C1c1ccc(-c2ccccc2)cc1 (centres undefined)	-0.43
C=CCSc1nc(C)c2cc(C)ccc2n1	-0.03
Cc1ccc(C(=O)OCC(=O)C(C)(C)C)cc1N1C(=O)c2c(C)nc3ccccc3c2C1=O	3.2*
O=C(Nc1ccc(S(=O)(=O)Nc2ncccn2)cc1)c1sc2ccccc2c1Cl	0.24
O=C(NNC(=O)Nc1ccc(OC(F)(F)F)cc1)Nc1ccc(OC(F)(F)F)cc1	0.17
Cc1cc(NCCc2ccccc2)n2ncnc2n1	-0.15
Cc1cccc(NC(c2ccc(F)cc2)c2ccc3ccc(C)nc3c2O)n1 (centres undefined)	-0.14
CC(=O)Nc1ccc(S(=O)(=O)Nc2ncccn2)cc1	-0.86
C=C(C)CC1C(=O)N(S(=O)(=O)c2ccccc2Cl)N=C1C (centres undefined)	1.3
CC1(C)Cc2c(c(N3CCCC3)nc3sc4c(N5CCOCC5)ncnc4c23)CO1	-0.03
COc1ccc(OC)c(-c2n(C)c3ccccc3[n+]2C)c1	1.6
COC(=O)CCCC[C@H]1SC[C@H]2NC(=O)N[C@]21O	1.8
Brc1ccc(CN2CCN(Cc3ccco3)CC2)cc1	4.5*
COc1ccc(NC(=O)c2nn(C)cc2[N+](=O)[O-])cc1	0.45
SMILES	Dicer inh
O=C(Nc1ccccc1)Nc1nnc(-c2ccccc2F)s1	1.2
CCOC(=O)c1[nH]c(C)c(S(=O)(=O)NCc2nn(-c3ccccc3)nc2C)c1C	-1.8
COc1cc(C2/C(=C(\O)c3ccccc3)C(=O)C(=O)N2CCN(C)C)ccc1O (centres undefined)	-0.95
Cc1cc(OS(=O)(=O)c2ccc(Cl)cc2)n(-c2ccccc2)n1	-11
CCCN1CNc2c(c(=O)n(C)c(=O)n2C)C1	0.77
CCOc1ccc(/C(O)=C2/C(=O)C(=O)N(CCCN(C)C)C23C(=O)N(C)c2ccccc23)cc1 (centres undefined)	5*
CCOC(=O)c1cc(-c2ccccc2)sc1NC(=O)CN1CCc2ccccc21	0
O=C(/C=C/Nc1ccc(Cl)cc1)c1ccc(Br)cc1	0.11
CC(C)OC(=O)CSc1nnc(-c2ccc(Br)cc2)o1	0.88
NC(=O)CSc1nc2ccccc2n1CCO	12
O=C1c2ccccc2NC(c2ccc3c(c2)OCO3)N1Cc1ccccc1 (centres undefined)	3.4*
Cc1csc(NC(=O)c2ccco2)c1C(=O)c1ccccc1	0.11
CC(C)CCN1Cc2ccccc2C1	5.1*
Cn1c(=O)c2c(nc(Sc3ccccc3N)n2C)n(C)c1=O	-2.6
C=CCOc1ccc(C2C(C#N)=C(N)Oc3c2ccc2ccccc32)cc1OC (centres undefined)	-2
CCOc1cc(S(=O)(=O)Nc2ccccn2)ccc1F	0.47
Nc1cc(=O)n(Cc2ccccc2)c(=O)n1-c1ccccc1	0.82
CSc1nccc(-c2ccc(S(=O)(=O)Nc3cccc(C(F)(F)F)c3)s2)n1	-0.37
COc1ccc(NC(=O)CCC(=O)O)cc1OC	3.7*
CC(C)Cn1c(NCc2ccco2)nc2c1c(=O)[nH]c(=O)n2C	4.5*
COc1ccc(OC2C(=O)N(Cc3ccc(F)cc3)C2c2ccc3c(c2)OCO3)cc1 (centres undefined)	3.6*
COc1ccccc1C1C(C#N)=C2N=C(N)c3ccccc3N2C2=C1C(=O)CCC2 (centres undefined)	-1
Cc1ccc(/C(O)=C2/C(=O)C(=O)N(CC(C)O)C2c2ccc(C(C)C)cc2)cc1 (centres undefined)	6.7
COc1ccc(C(=O)c2coc3ccc(O)cc23)cc1	5.4*
CCc1cc(C(=O)c2ccc(OC)cc2)c(NC(=O)COCC(=O)O)s1	-0.42
Cc1ccc(S(=O)(=O)NCCCCCC(=O)O)cc1	-0.2
CN(C)c1ccc(C2Nc3ccccc3NC3=C2C(=O)CC(C)(C)C3)cc1 (centres undefined)	-0.37
O=S(=O)(Nc1ncccc1OCc1ccc(Cl)c(Cl)c1)c1ccc(Cl)cc1	0.8
Cc1ccc(S(=O)(=O)NC(C)(C)CO)cc1-c1nnc2c3ccccc3c(C)nn12	0.08

Bioassay records from PubChem.
